Shown are actives, neighbours in structure and some others; about 5.4% of the full set was active somewhere.
ALR H2O2 inh – blocks human ALR sulfhydryl oxidase activity; P55789; actives 3.8% (n = 290,000); purified ALR, DTT oxidation, H2O2 HRP-luminol luminescence; inhibition, % (test concentration not listed);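 active = mean replicate inhibition above about 79%, with every replicate also reaching it, limit read from the data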
Target sequence (P55789 whole entry, looked up): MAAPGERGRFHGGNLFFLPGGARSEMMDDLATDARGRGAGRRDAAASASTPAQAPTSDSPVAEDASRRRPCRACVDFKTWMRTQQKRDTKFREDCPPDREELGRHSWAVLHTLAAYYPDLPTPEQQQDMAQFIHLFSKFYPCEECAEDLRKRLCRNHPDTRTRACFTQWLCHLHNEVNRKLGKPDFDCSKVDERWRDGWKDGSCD
SMARCA2 activ – increases SMARCA2 function in MMTV reporter cells. MG213 cells, MMTV-luciferase reporter, dexamethasone, overnight. activation, % at 9.1 µM. actives 1% (n = 370,000). AID 652017; in the data active = activation above about 7.8%
MIN6 prolif – induces beta-cell replication in MIN6 cells | AID 2380 | proliferation, % at 10 µM | actives 0.29% (n = 330,000) | MIN6 cells proliferation, ATPlite luminescence, 48 h; cells starved in 0.2% serum; 100% = growth in 10% serum;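 active = compounds whose signal lies at least 3.5 SD above the mean of all wells on their plate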
JMJD2C inh – inhibitors of human GASC-1 (JMJD2C) demethylase; actives 0.069% (n = 330,000); AID 2099; GST-JMJD2C(1-420) H3K9me3 demethylation, DELFIA europium; Q9H3R0; inhibition, % at 2.35 µM;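 active = more than half of a compound's replicate wells show inhibition beyond 50%, single wells judged on their own value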;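 note: signal counts dimethyl H3K9 product captured on neutravidin plate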
Target sequence (Q9H3R0 1-420 limits assumed): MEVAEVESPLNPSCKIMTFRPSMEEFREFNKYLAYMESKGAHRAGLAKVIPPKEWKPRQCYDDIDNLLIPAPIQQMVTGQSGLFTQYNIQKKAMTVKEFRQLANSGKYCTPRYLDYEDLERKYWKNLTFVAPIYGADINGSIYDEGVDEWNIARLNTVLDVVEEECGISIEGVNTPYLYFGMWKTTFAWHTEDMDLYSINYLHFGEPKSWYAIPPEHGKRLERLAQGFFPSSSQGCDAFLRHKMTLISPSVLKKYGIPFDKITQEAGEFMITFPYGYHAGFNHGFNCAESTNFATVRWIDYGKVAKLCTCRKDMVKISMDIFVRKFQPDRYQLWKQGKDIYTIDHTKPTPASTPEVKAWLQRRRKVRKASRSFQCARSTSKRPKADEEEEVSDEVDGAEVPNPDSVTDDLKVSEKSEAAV
Exocytosis inh – lytic granule exocytosis inhibition. inhibition, % at 10 µM. actives 0.66% (n = 360,000). TALL-104 LAMP-1 surface exposure, flow cytometry; cells stimulated with thapsigargin and PMA;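 active = inhibition above about 55%, limit read from the data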
PfM18AAP inh – blocks P. falciparum M18 aspartyl aminopeptidase | recombinant PfM18AAP, H-Glu-NHMec fluorogenic cleavage | inhibition, % at 7.35 µM | actives 1.2% (n = 290,000) | AID 1822;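 active = inhibition above the campaign mean inhibition over all tested compounds plus 3 SD, cut at about 28% in these data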
A number is an active result; i = inactive; nt = no result shown.

SMILES	ALR H2O2 inh	SMARCA2 activ	MIN6 prolif	JMJD2C inh	Exocytosis inh	PfM18AAP inh
O=C(CN1C(=O)[C@@H](Cc2ccccc2)N=C(c2ccccc2)c2ccccc21)NC1CCCCC1	nt	i	nt	nt	nt	nt
COc1ccccc1N1CCN(Cc2ccccc2Cl)CC1	nt	i	i	i	i	i
CCOc1cc(C=O)ccc1O	nt	i	i	nt	i	nt
CN1C(=O)/C(=C/c2cccn2-c2ccc3ccccc3c2)C(=O)NC1=S	i	i	i	i	98	i
Cc1cc(/C=C2/C(=O)NC(=O)N(Cc3ccco3)C2=O)c(C)n1-c1ccccc1	92	i	i	i	i	i
COc1ccc2[nH]cc(CCN=C(N)N)c2c1	i	i	i	i	i	i
O=c1[nH]c(=S)n(CCC2=CCCCC2)c(O)c1/C=N/Nc1ccccc1	97	i	i	i	i	i
COc1ccc2nc(-c3ccc(CN4CCC(n5nnc6ccccc65)CC4)cc3)c(-c3ccccc3)nc2c1	nt	i	nt	nt	nt	nt
O=C1NC(=O)N(c2ccccc2)C(=O)/C1=C/c1ccc(Sc2ccccc2)o1	97	nt	nt	i	i	i
C=CCOc1ccc(CC2C(=O)N(C)C(=O)N(C)C2=O)cc1	i	i	i	i	i	i
O=C1NC(=O)N(c2cccc(Cl)c2)C(=O)/C1=C\c1ccc(Sc2nc3ccccc3[nH]2)o1	i	i	i	i	i	i
Clc1ccccc1CN1CCN(c2ccccc2)CC1	99	i	i	i	i	i
COc1ccccc1-n1c(O)c(/C=N/NC(=S)Nc2ccccc2)c(=O)[nH]c1=S	92	i	i	i	i	i
CCOc1ccc(-c2cc(C)[n+](CCc3ccc(OC)c(OC)c3)c(-c3ccc(OCC)cc3)c2)cc1	i	i	i	i	57	i
O=C(CN1C(=O)CN=C(c2ccccc2)c2cc(Cl)ccc21)NC1CCCCC1	nt	i	nt	nt	nt	nt
CCNc1ccc(P(=S)(N(C)C)N(C)C)cc1	99	nt	i	i	i	i
CCN(CC)c1ccc(N=Cc2c(O)n(-c3ccccc3C)c(=O)[nH]c2=O)cc1	98	i	i	i	i	i
CCN(CC)c1ccc(N=Cc2c(O)n(-c3ccccc3)c(=O)[nH]c2=O)cc1	81	i	i	i	i	i
Cc1cccc(N2C(=O)NC(=O)/C(=C/c3ccc(N4CCOCC4)cc3)C2=O)c1	97	i	i	i	i	i
O=C(O)c1cc2ccccc2n1C1CCN(Cc2ccccc2)CC1	nt	i	nt	nt	nt	nt
Nc1ccc(N2CCN(Cc3ccccc3Cl)CC2)c(Cl)c1	89	i	i	i	i	i
COP(=O)(OC)C1(Nc2ccc(C)cc2)CCCCC1	99	i	i	i	i	i
CCN(CC)c1ccc(CC2C(=O)N(C)C(=O)N(C)C2=O)cc1	99	nt	i	i	i	i
CCOC(=O)CNC(=O)N1Cc2cc(Br)ccc2-n2nncc2C1	nt	i	nt	nt	nt	nt
CN1C2(C)c3ccccc3C1(c1ccccc1)c1ccccc12	nt	i	nt	nt	nt	nt
SMILES	ALR H2O2 inh	SMARCA2 activ	MIN6 prolif	JMJD2C inh	Exocytosis inh	PfM18AAP inh
O=C1NC(=O)N(c2ccccc2)C(=O)/C1=C/c1ccoc1	i	i	i	i	i	i
Cc1ccc(Cn2cc(C=O)c(-c3ccc(C)cc3)n2)cc1	90	i	i	i	i	i
Cc1ccc(N2Cc3ccccc3-n3nncc3C2)cc1	nt	i	nt	nt	nt	nt
COc1ccc(CN2C(=O)C(CC(=O)NCc3ccco3)CC(C(=O)N(C)C)=C2C)cc1 (stereo not given)	nt	i	nt	nt	i	nt
O=C1NC(=O)N(CCc2ccc(F)cc2)C(=O)/C1=C/c1cccs1	i	i	i	i	80	i
Cc1nn(Cc2ccccc2)c(C)c1C(=O)NCc1ccccc1	i	i	i	i	i	i
O=C(CN1C(=O)[C@@H](Cc2c[nH]c3ccccc23)N=C(c2ccccc2)c2ccccc21)NC1CCCCC1	nt	i	nt	nt	nt	nt
Clc1ccc([C@H]2CC3CCC2N3)cn1 (stereo not given in full)	nt	i	nt	nt	nt	nt
CC(=O)OC1CC[C@]2(C#N)[C@H]3CC[C@]4(C)[C@H](C5C=CC(=O)O5)CCC4(O)C3CCC2(O)C1 (stereo not given in full)	i	7.8	i	i	i	i
Oc1cc2c(cc1O)[C@H]1c3ccccc3CN[C@@H]1CC2	99	nt	nt	i	nt	90
NC(=S)c1cn(C2OC(CO)C(O)C2O)c2ncnc(N)c12 (stereo not given)	i	i	nt	i	i	40
Cc1cnc(-n2c(=S)[nH]c3ccccc3c2=O)s1	97	i	i	i	i	nt
Cc1cc(N=Nc2ccccc2C)ccc1N	86	i	i	i	i	nt
NC(Cc1ccccc1)[P+](=O)O (stereo not given)	nt	i	nt	nt	nt	nt
Nc1ccc(N=Nc2ccccc2)cc1	98	i	i	i	i	i
COc1cc(O)c2c(c1)/C=C/C[C@H](O)[C@H](O)[C@@H](O)/C=C/C[C@H](C)OC2=O	nt	i	nt	nt	nt	nt
COC(=O)C1=C(c2ccc(Cl)c(C(F)(F)F)c2)C[C@@H]2CC[C@H]1N2C(=O)NCc1ccc2c(c1)OCO2	i	i	i	i	76	nt
C[CH2][Hg][S]c1ccccc1C(=O)O	i	i	i	nt	69	nt
COc1cccc(-n2c(/C=C/c3ccc(O)c(O)c3)nc3ccccc3c2=O)c1	91	i	i	i	i	57
CCCCC/C(=N/O)c1c(C)[nH]c2ccccc12	99	i	i	i	i	i
CCC12CCN(CC3(O)CC3)C(Cc3ccc(O)cc31)C2(C)C (stereo not given)	nt	i	nt	nt	nt	nt
Cc1ccc(NC(=O)CSc2nnc([C@@H](N)Cc3c[nH]c4ccccc34)o2)c(C)c1	98	i	i	i	i	i
O=C1NC(=O)N(CCC2=CCCCC2)C(=O)/C1=C\c1cccs1	i	i	i	i	i	i
Cc1cc(N2CCNC[C@@H]2C)ccc1N1CC[C@@H](O)C1	nt	i	nt	nt	nt	nt
COC(=O)C1C(c2ccc(F)cc2)CC2CCC1N2C (stereo not given)	nt	i	nt	nt	nt	nt
SMILES	ALR H2O2 inh	SMARCA2 activ	MIN6 prolif	JMJD2C inh	Exocytosis inh	PfM18AAP inh
Cc1cc(C)c2c(c1)-c1cc(C)nn1C(c1cccnc1)N2 (stereo not given)	99	i	i	i	i	i
O=C(O)CCn1cc(C=C2C(=O)NC(=S)NC2=O)c(-c2cc3ccccc3oc2=O)n1	nt	i	nt	i	i	i
CCCC/C(=N/O)c1c(C)[nH]c2ccccc12	99	i	i	i	i	i
Cc1cc(=O)oc2cc3c(cc12)CCCN3	93	i	i	i	i	i
Cc1ccc2nc(-c3ccc(CN4CCC(n5nnc6ccccc65)CC4)cc3)c(-c3ccccc3)nc2c1	nt	i	nt	nt	nt	nt
C/C(=N\NC(=S)Nc1ccccc1)c1c(O)n(C)c(=O)n(C)c1=O	92	i	i	i	i	i
C[C@H](Cc1ccc(OCC(=O)O)cc1)NC[C@H](O)c1cccc(Cl)c1	nt	i	nt	nt	nt	nt
CC[C@H](C(N)=O)N1CCCC1=O	nt	i	nt	nt	nt	nt
CCn1nc(/C=C/c2ccccc2)nc2c(=O)n(C)c(=O)nc1-2	nt	i	i	i	88	i
O=C1NC(=S)N(c2ccccc2)C(=O)/C1=C/c1ccco1	99	i	i	i	i	i
CCn1nc(-c2cccs2)nc2c(=O)n(C)c(=O)nc1-2	nt	nt	nt	nt	79	nt
COP(=O)(OC)OC=C(Cl)Cl	nt	i	nt	nt	nt	nt

High-throughput results as filed in PubChem.
